Inconclusive results are not listed. Activity calls are given as the source filed them. The calls were made as follows: active = hit-call score of the fitted dose curve at least 0.9, where 1 is the maximum; inconclusive = response in the unintended direction; inactive = score below 0.9.
Columns and labels:
[1] = TOX21_p53_BLA_p2_viability: Viability Assessment in the Tox21 HCT-116 p53 Agonism Beta-lactamase Assay, Phase 2 (AID 2283591);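 also: compound exposure lasted 16 h at 37 °C; actives lower the ATP signal meaning cytotoxicity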
Outline: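 HCT116 p53-bla cells, 4000/well, dosed after 5 h plating (217-fold dilution of DMSO stocks) and incubated 16 h at 37C. Viability taken as cellular ATP by CellTiter-Glo luminescence after 30 min RT; signal loss marks cytotoxicity.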

[2] = TOX21_p53_BLA_p3_viability: Viability Assessment in the Tox21 HCT-116 p53 Agonism Beta-lactamase Assay, Phase 3 (AID 2283593);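 also: cells exposed to compound for 16 h before reading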
Outline: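 HCT116 cells, 4000/well, dosed 5 h after plating by pin transfer (217-fold dilution from DMSO stock) and incubated 16 h at 37C, 5% CO2. Viability read as ATP luminescence with CellTiter-Glo after 30 min at room temperature.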

[3] = biological target: Cellular tumor antigen p53 (Homo sapiens) (UniProt P04637); assay: TOX21_p53_BLA_p3_ratio: Tox21 HCT-116 p53 Agonism Beta-lactamase Assay, Ratio, Phase 3 (AID 2283596)
Chain of Cellular tumor antigen p53 (Homo sapiens) (P04637 whole entry, looked up): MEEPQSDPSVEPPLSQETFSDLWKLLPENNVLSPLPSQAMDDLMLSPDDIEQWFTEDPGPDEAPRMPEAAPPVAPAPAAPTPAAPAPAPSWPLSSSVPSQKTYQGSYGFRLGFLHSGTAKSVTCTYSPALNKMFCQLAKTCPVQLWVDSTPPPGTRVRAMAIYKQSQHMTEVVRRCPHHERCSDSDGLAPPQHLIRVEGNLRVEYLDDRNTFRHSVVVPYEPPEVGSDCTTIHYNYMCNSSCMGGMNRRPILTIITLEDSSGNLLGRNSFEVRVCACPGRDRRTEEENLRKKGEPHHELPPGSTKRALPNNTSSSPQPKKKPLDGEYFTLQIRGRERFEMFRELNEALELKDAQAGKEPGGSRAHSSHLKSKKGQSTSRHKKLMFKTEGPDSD
Outline: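 HCT116 p53-bla cells (4000/well) given compound in DMSO (217-fold dilution) after 5 h, incubated 16 h at 37C. CCF4-AM substrate 2 h at room temperature; 460/530 nm emission ratio, gain fitted against DMSO.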

[4] = TOX21_p53_BLA_p4_viability: Viability Assessment in the Tox21 HCT-116 p53 Agonism Beta-lactamase Assay, Phase 4 (AID 2283597);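 also: hits lower the luminescence signal meaning cytotoxicity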
Outline: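 Luminescent ATP readout (CellTiter-Glo, 30 min, room temperature) in the same wells as the p53 bla ratio. HCT116 cells were treated for 16 h at 37C with DMSO-dissolved compounds.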

[5] = biological target: Cellular tumor antigen p53 (Homo sapiens) (UniProt P04637); assay: TOX21_p53_BLA_p5_ratio: Tox21 HCT-116 p53 Agonism Beta-lactamase Assay, Ratio, Phase 5 (AID 2283599)
Outline: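 HCT-116 p53-bla cells (4000/well) plated 5 h, dosed with compound (217-fold DMSO dilution) for 16 h at 37 C; CCF4-AM substrate 2 h at room temperature. Activity is the 460/530 nm emission ratio (405 nm excitation), fitted in gain-of-signal direction versus DMSO.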

[6] = TOX21_p53_BLA_p5_viability: Viability Assessment in the Tox21 HCT-116 p53 Agonism Beta-lactamase Assay, Phase 5 (AID 2283600)
Outline: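 Seeded cells (4000/well) settle 5 h before compound addition. Plates then incubate 16 h at 37C, receive FRET substrate for 2 h, and finally CellTiter-Glo, with luminescence measured after a 30 min room-temperature incubation.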

[7] = biological target: Cellular tumor antigen p53 (Homo sapiens) (UniProt P04637); assay: TOX21_p53_BLA_p4_ratio: Tox21 HCT-116 p53 Agonism Beta-lactamase Assay, Ratio, Phase 4 (AID 2283601)
Outline: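 HCT-116 p53 beta-lactamase reporter cells (4000/well) preincubated 5 h, then compound (217-fold dilution of DMSO stock) for 16 h at 37C. CCF4-AM substrate added 2 h at room temperature; 460/530 nm emission ratio fitted upward versus DMSO.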

PGR (gene 5241) [8] = biological target: PGR (gene 5241) (UniProt P06401); assay: TOX21_PR_BLA_Followup_Antagonist_ratio: Tox21 HEK293 Progesterone Receptor (PR) Antagonism Beta-lactamase Follow-Up Assay, Ratio (AID 2283934)
Chain of PGR (gene 5241) (P06401 whole entry, looked up): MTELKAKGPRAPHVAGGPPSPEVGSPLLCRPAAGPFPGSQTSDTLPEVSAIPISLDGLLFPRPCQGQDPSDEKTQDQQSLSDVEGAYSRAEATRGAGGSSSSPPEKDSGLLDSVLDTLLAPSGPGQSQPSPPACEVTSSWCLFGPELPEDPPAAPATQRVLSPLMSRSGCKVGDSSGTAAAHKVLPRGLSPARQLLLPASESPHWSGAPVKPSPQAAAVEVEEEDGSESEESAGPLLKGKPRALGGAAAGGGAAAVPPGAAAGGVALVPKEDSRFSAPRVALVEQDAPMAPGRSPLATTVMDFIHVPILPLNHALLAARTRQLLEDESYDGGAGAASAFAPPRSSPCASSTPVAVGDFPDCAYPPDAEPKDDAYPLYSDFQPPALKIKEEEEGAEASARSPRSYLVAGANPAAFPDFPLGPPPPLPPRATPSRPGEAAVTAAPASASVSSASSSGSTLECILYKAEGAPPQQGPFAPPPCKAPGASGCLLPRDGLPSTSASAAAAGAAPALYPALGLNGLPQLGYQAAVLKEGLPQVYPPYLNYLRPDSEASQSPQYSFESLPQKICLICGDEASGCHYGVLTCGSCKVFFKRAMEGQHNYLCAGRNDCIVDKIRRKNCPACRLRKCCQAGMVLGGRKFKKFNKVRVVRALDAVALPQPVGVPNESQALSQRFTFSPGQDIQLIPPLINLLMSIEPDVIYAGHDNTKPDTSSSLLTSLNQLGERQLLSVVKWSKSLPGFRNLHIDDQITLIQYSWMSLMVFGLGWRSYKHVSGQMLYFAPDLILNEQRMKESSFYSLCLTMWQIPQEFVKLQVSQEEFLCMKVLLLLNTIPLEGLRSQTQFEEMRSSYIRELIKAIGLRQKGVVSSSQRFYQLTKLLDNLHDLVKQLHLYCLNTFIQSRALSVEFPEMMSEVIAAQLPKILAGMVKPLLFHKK
Outline: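 HEK293T PR-UAS-bla, 2% CS-FBS; 6 hr plating, then cpd + R5020 (1 nM final), 16 hr 37C/5% CO2. B/G FRET substrate 2 h RT. Ratio ch2/ch1 vs DMSO; CellTiter-Glo viability multiplexed, autofluorescence checked.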

[9] = TOX21_PR_BLA_Followup_Agonist_viability: Viability Assessment in the Tox21 HEK293 Progesterone Receptor (PR) Agonism Beta-lactamase Follow-Up Assay (AID 2283935);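 also: signal loss means lower viability so actives are cytotoxic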
Outline: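 HEK293T PR-UAS-bla, 3,000 cells/well, 2% CS-FBS; 6 hr pre-incubation; cpd in DMSO, 16 hr 37C; LiveBLAzer 2 hr RT, then CellTiter-Glo 30 min RT, luminescence. Decrease = lost viability.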

[10] = TOX21_PR_BLA_Followup_Antagonist_viability: Viability Assessment in the Tox21 HEK293 Progesterone Receptor (PR) Antagonism Beta-lactamase Follow-Up Assay (AID 2283936);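 also: hits lower the luminescence signal meaning cytotoxicity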
Outline: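 PR-UAS-bla HEK293T cells (3,000/well, 2% charcoal-stripped FBS) given compound plus R5020 agonist, 16 h at 37C. CellTiter-Glo added after bla read, 30 min at room temperature; luminescence loss indicates cytotoxicity.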

PGR (gene 5241) [11] = biological target: PGR (gene 5241) (UniProt P06401); assay: TOX21_PR_LUC_Followup_Antagonist: Tox21 HEK293 Progesterone Receptor (PR) Antagonism Luciferase Follow-Up Assay (AID 2283938);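 also: curve fitted upward as signal gain over DMSO baseline despite antagonist label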
Outline: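 Luciferase reporter in HEK293-PR-A-luc cells: 16 h compound treatment at 37C, ONE-Glo luminescence detection, DMSO as negative control and baseline.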

[12] = TOX21_PR_LUC_Followup_Antagonist_viability: Viability Assessment in the Tox21 HEK293 Progesterone Receptor (PR) Antagonism Luciferase Follow-Up Assay (AID 2283940)
Outline: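 Multiplexed viability counter-screen: after 5 days in charcoal-stripped-FBS medium, HEK293-PR-A-luc cells are plated, pinned with DMSO-dissolved compounds for 16 h at 37C, and ATP content is quantified luminescently via CellTiter-Glo.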

[13] = TOX21_PR_LUC_Followup_Agonist_viability: Viability Assessment in the Tox21 HEK293 Progesterone Receptor (PR) Agonism Luciferase Follow-Up Assay (AID 2283941);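 also: loss of signal means cytotoxicity so actives lower viability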
Outline: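 Cells were kept 5 days in charcoal-stripped serum medium before plating HEK293-PR-A-luc at 3,000 cells/well. After 5 h they received DMSO-dissolved compound and incubated 16 h at 37C. Viability was taken from CellTiter-Glo ATP luminescence.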

[14] = biological target: Thyroid hormone receptor alpha (Rattus norvegicus) + Thyroid hormone receptor beta (Rattus norvegicus) (UniProt P18113+P63059); assay: TOX21_TR_LUC_GH3_Antagonist_Followup: Tox21 GH3 Thyroid Hormone Receptor Antagonism Luciferase Follow-Up Assay (AID 2283942)
Outline: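 Antagonist mode: GH3 cells seeded 1,500/well, compounds at 15 concentrations (92 uM to 5nM final) plus T3 at 1.0 nM final, 24 h at 37C. Luciferase read with ONE-Glo after 30 min at room temperature.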

[15] = TOX21_TRB_BLA_Antagonist_Followup_viability: Viability Assessment in the Tox21 Thyroid Hormone Receptor beta Antagonism Beta-lactamase (BLA) Follow-Up Assay (AID 2283961)
Outline: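 In the same wells as the reporter read, cell health was gauged by CellTiter-Glo ATP luminescence, with signal loss indicating reduced viability. Cells had been exposed to test compounds for 18 h.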

THRB (gene 7068) = THRB (gene 7068) (UniProt P10828); assay: TOX21_TRB_COA_Antagonist_Followup_ratio: Tox21 Thyroid Hormone Receptor beta Antagonism through Coactivator Recruitment Follow-Up Assay, Ratio (AID 2283967)
Chain of THRB (gene 7068) (P10828 whole entry, looked up, the tested form may be a part): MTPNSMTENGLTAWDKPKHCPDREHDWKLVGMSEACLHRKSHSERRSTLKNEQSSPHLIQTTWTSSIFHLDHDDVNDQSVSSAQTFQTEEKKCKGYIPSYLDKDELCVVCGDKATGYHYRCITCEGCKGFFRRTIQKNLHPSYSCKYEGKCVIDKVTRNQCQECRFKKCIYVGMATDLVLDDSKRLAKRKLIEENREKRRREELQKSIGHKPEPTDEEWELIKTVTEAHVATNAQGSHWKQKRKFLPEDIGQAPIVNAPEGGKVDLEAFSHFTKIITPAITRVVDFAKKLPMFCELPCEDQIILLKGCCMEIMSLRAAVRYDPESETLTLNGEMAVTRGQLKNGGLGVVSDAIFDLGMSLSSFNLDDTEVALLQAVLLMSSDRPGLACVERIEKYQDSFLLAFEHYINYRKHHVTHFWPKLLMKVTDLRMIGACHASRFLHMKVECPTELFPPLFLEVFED
Outline: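 Cell-free TR-FRET: GST-TRb LBD (5.0 nM) with fluorescein-SRC-2 peptide (200 nM) and Tb anti-GST antibody (2 nM), 0.10% BSA. 520:495 nm emission ratio normalized to DMSO (0%) and T3 (100%).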

[16] = TOX21_TR_RXR_BLA_Antagonist_Followup_viability: Viability Assessment in the Tox21 Thyroid Hormone Receptor beta Retinoid X Receptor alpha (RXRa) Antagonism Beta-lactamase (BLA) Follow-Up Assay (AID 2283979)
Outline: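 RXRa-bla HEK293T cells (2,500/well, phenol red-free DMEM, 2% charcoal-stripped FBS) were attached 5 h, then exposed to compounds at 11 concentrations in triplicate for 16 h at 37C. Viability measured by CellTiter-Glo ATP luminescence, bidirectional fitting versus DMSO.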

Measured: AC50

OCC(S)CS (stereo not given)
inactive: [1] | [4] | [5] | [6] | [7]
active: [2] 29.5 µM | [3] 35.7 µM

CC(=O)O[C@H]1C[C@@H]2CC[C@@H]3[C@H](CC[C@@]4(C)[C@H]3C[C@H]([N+]3(C)CCCCC3)[C@@H]4OC(C)=O)[C@@]2(C)C[C@@H]1[N+]1(C)CCCCC1
inactive: [1] | [2] | [3] | [4] | [5] | [6] | [7]

OC[C@@H](O)[C@@H](O)CO
inactive: [1] | [2] | [3] | [4] | [5] | [6] | [7]

C[C@]12CCC(=O)C=C1C=C[C@@H]1[C@@H]2CC[C@@]2(C)[C@H]1CC[C@@]21CCC(=O)O1
not listed: [7] | [14] | [15] | THRB (gene 7068) | [16]
inactive: all other assays above

CCOC(=O)[C@H](CCc1ccccc1)N[C@@H](C)C(=O)N1[C@H](C(=O)O)C[C@H]2CCCC[C@@H]21
inactive: [1] | [2] | [3] | [4] | [5] | [6] | [7]

CCCCCCNC(=O)n1cc(F)c(=O)[nH]c1=O
active: [1] 0.709 µM | [2] 1.26 µM | [3] 2.57 µM | [4] 3.62 µM | [5] 2.87 µM | [6] 1.02 µM | [7] 2.24 µM | [14] 12 µM
inactive: [15] | THRB (gene 7068) | [16]

CC1=C(C(=O)OC(C)C)C(c2cccc([N+](=O)[O-])c2)C(C(=O)OC2CN(C(c3ccccc3)c3ccccc3)C2)=C(N)N1 (stereo not given)
active: [1] 10.3 µM | [2] 9.2 µM | [3] 17.7 µM | [4] 34.2 µM | [5] 43.6 µM | [6] 38 µM | [7] 43.5 µM

CN(C)C(=O)Oc1cccc([N+](C)(C)C)c1
inactive: [1] | [2] | [3] | [4] | [5] | [7]

CC(=O)C=Cc1ccco1
inactive: [1] | [2] | [3] | [4] | [5] | [6] | [7]

O=C(Nc1ccc(Br)cc1)c1cc(Br)c(Br)s1
active: [1] 23 µM | [2] 32.2 µM | [3] 18.8 µM | [4] 19.5 µM | [5] 19.9 µM
inactive: [6] | [7]

CC(=O)c1ccc2c(c1)N(CCCN1CCC(CCO)CC1)c1ccccc1S2
inactive: [1] | [2] | [3] | [4] | [5] | [6] | [7]
